These results are taken from PubChem BioAssay.

Molecules are shown by their SMILES. For part of these data: Results with a measured potency or affinity are listed apart. Activity calls are given as the source filed them. Unless noted, cut-off not given; nearly all actives show IC50 up to about 0.98 µM.

Test system in the first experiment: not listed separately
Nature of the experiment: inhibition of 3D7 malaria parasite growth – strain 3D7 (AID 2306; call rule not given here;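 further: 0% = DMSO wells and 100% = chloroquine plus artemisinin control wells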). The following applies: P. falciparum 3D7 erythrocytic growth, LDH absorbance, 72 h; at 2 µM; stronger effect = higher value.
On to `COc1cccc(CNC[C@@H](O)[C@H](Cc2ccccc2)NC(=O)c2cc(C(C)C)cc(N3CCCC3=O)c2)c1`, for which the growth inhibition is 95% (active).
In the case of `COc1ccc2ncc(C#N)c(CCN3CCC(NCc4ccc5c(c4)OCCO5)CC3)c2c1`, the growth inhibition was 96% (active).
Same read-out and setting: with `CCC(CC)(Cc1ccccc1)NC(=O)[C@H](CC(C)C)Nc1ccc(C#N)c2ccccc12` the figure was 90% (active); with `O=S(=O)(Nc1cccc(CCN2CCCCC2CCN2CCCC2)c1)c1ccc(-c2ccccc2)cc1` (stereo not drawn), 99% (active).
With `COc1cccc2sc(N3CCN(C(=O)c4ccc([N+](=O)[O-])o4)CC3)nc12`, the growth inhibition was 95% (active).
Consider `Cc1onc(-c2c(F)cccc2Cl)c1C(=O)Nc1ccccc1I`, for which the growth inhibition was 99% (active).
Turning to `Cc1ccccc1C1CCN(C2CCC(NC(=O)c3ccc(-c4cccs4)s3)CC2)CC1` (stereo not drawn), the growth inhibition is 101% (active).
Regarding `COc1ccccc1CCNc1nc(C)cc(NCCC(=O)Nc2ccccc2)n1`, the growth inhibition was 101% (active).
Take `O=C(Cn1c(CCc2cccc(F)c2F)cc(=O)c2ccccc21)N(CCN1CCCC1)Cc1ccc(-c2ccc(C(F)(F)F)cc2)cc1`: the growth inhibition is 99% (active).
`O=C(CCN1C(=O)c2ccccc2C1=O)N1CCN(CC=Cc2ccccc2)CC1`: the growth inhibition was 87% (active).
As for `Cc1cccc(CN2CCCC3(CCN(Cc4ccccc4O)C3)C2)c1` (stereo not drawn), the growth inhibition was 99% (active).
Still for that read-out and setting: with `Nc1nc2c(c(=O)[nH]1)CN(S(=O)(=O)c1ccc(C(=O)N[C@@H](CCC(=O)O)C(=O)O)cc1)CC2` the figure was 95% (active); with `O=C(Nc1cccc(-c2nc3ccccc3[nH]2)c1)c1ccc(-c2cccc([N+](=O)[O-])c2)o1`, 93% (active).
As for `O=C(/C=C/c1ccc(Cl)c(Cl)c1)NCCCCCCN1CCN(C(=O)Nc2cccc(Cl)c2)CC1`, the growth inhibition is 85% (active).
For the molecule `CC(Cc1ccc(CNC(=O)NCc2ccc(CC(C)NCCc3cccc(Cl)c3)cc2)cc1)NCCc1cccc(Cl)c1` (stereo not drawn), the growth inhibition is 100% (active).
On to `CCCCCCN1CCC(NCc2cccc(C#N)c2)CC1`, for which the growth inhibition was 97% (active).
Same read-out and setting: the result for `O=C(Nc1cccc(CN2CCCN(Cc3cccc(O)c3)CC2)c1)c1ccc(-c2ccccc2)cc1` reads 101% (active).
Consider `FC(F)(F)c1ccc2nc(-c3ccc(-c4cccc(CNCCc5cccnc5)c4)s3)[nH]c2c1`, for which the growth inhibition is 101% (active).
As for `CCCCCCCNC(=O)NCC1CCCN(CCCCCNC(=O)/C=C/c2ccc(Cl)c(Cl)c2)C1` (stereo not drawn), the growth inhibition is 86% (active).
For `CC1CCc2c(C(=O)Nc3c(F)cc(F)cc3Br)csc2C1` (stereo not drawn), the growth inhibition was 96% (active).
Consider `CC(C)COc1ccc(Cl)cc1Cc1ccc(-c2nc3ccc(CCN(C)C)cc3[nH]2)o1`, for which the growth inhibition was 92% (active).
As for `CCOc1ccc(C2CCN(CCCCNC(=O)c3ccc(NC(=O)c4ccc(Cl)cc4)cc3)CC2)c(OCC)c1`, the growth inhibition was 101% (active).
`O=C(N[C@@H](CC1CCCCC1)C(=O)NC1CCCc2ccccc21)c1ccc(O)c(-c2ccc(Cl)c(Cl)c2)c1` (stereo partly drawn): the growth inhibition was 98% (active).
Still for that read-out and setting: with `CCOC(=O)c1ccc(-c2cnoc2-c2cc(CC)c(OC)cc2O)o1` the figure was 101% (active); with `Cc1ccc2cc(NC(=O)c3cccc(C(=O)Nc4ccc5nc(C)ccc5c4)n3)ccc2n1`, 92% (active).
`CC1CC(NCCCNc2cc(=O)c3ccccc3[nH]2)c2c(Cl)c(Cl)cc(Cl)c21` (stereo not drawn): the growth inhibition is 87% (active).
For the molecule `N#Cc1ccc2c(c1)CCN(CCCn1c(-c3ccc4ccccc4c3)nc3ccncc31)CC2`, the growth inhibition is 102% (active).
In the case of `O=C(Nc1ccc2nc3n(c(=O)c2c1)CCCCC3)C(=O)N1CCN(c2ccc(F)cc2)CC1`, the growth inhibition was 93% (active).
As to `COc1ccc2nccc(N3CCN(CCNCc4ccc5c(n4)NC(=O)CS5)CC3)c2n1`, the growth inhibition is 100% (active).
On to `COc1ccc(NC(=O)Nc2ccc(-c3ccncc3)c(C(F)(F)F)c2)cc1N1CCN(C)CC1`, for which the growth inhibition was 101% (active).
Take `O=S(=O)(NCCN1CCCC1)c1cccc(-c2ccc(CNCc3ccc(F)cc3)cc2)c1`: the growth inhibition was 104% (active).
The same measure, in the same setting: the result for `O=C(NC1CC1)c1ccc(N2CCOc3ccc(Cl)cc32)s1` reads 94% (active); that for `CCOc1cc(Cc2cnc(N)nc2N)cc(OCC)c1OCCCCC(=O)OC`, 95% (active); that for `Clc1ccc(-c2ccc(C=NNc3nc(Nc4ccccc4)nc(Nc4ccccc4)n3)o2)cc1Cl`, 97% (active).
Take `CCOC(=O)CNC(=O)N(CCN(Cc1ccccc1)C(=O)NCC(=O)OCC)Cc1ccccc1`: the growth inhibition was 98% (active).
As for `CCN(CC)CCN(Cc1ccc(-c2ccc(C(F)(F)F)s2)cc1)C(=O)Cn1c(CCc2cccc(F)c2F)nc(=O)c2ccccc21`, the growth inhibition was 94% (active).
As to `O=C(Nc1cccc(-c2ccc(CN3CCNCC3)cc2)c1)c1cccc(Cl)c1`, the growth inhibition is 92% (active).
The same measure, in the same setting: with `Cc1cccc(Cn2c(Cc3ccccc3)nnc2Sc2ccc([N+](=O)[O-])c(C#N)c2)c1` the figure was 91% (active); with `COc1cc(-c2ccc(-c3cnc(N)nc3OC)[nH]2)cc(OC)c1OC`, 101% (active).

In a further experiment the target is Calcium-dependent protein kinase 1 (Plasmodium falciparum (isolate 3D7)) (UniProt P62344). As to the kind of experiment: PfCDPK1 kinase inhibitors, biochemical, TCAMS library (AID 1159585).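 Further: inhibitors leave more ATP so luminescence rises with inhibition.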 Conditions: recombinant PfCDPK1, Kinase-Glo ATP depletion luminescence. (In general: In Kinase-Glo more light means more ATP remaining.)
Sequence of Calcium-dependent protein kinase 1 (Plasmodium falciparum (isolate 3D7)) (P62344 whole entry, looked up): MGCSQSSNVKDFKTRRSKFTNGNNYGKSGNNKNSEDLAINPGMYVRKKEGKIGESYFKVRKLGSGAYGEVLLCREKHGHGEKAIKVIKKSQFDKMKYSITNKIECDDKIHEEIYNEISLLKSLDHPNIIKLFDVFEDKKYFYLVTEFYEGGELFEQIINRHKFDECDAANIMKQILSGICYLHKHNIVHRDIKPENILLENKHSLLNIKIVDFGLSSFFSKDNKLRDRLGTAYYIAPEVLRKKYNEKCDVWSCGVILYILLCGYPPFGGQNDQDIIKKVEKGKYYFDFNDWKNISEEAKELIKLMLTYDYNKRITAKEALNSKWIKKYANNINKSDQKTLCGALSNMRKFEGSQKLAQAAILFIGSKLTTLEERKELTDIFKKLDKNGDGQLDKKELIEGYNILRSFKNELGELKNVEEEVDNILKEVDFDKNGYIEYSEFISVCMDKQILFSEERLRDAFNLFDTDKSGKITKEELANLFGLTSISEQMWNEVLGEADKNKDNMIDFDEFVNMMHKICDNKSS
Regarding `COc1cccc(CNC[C@@H](O)[C@H](Cc2ccccc2)NC(=O)c2cc(C(C)C)cc(N3CCCC3=O)c2)c1`, the outcome was inactive.
`COc1ccc2ncc(C#N)c(CCN3CCC(NCc4ccc5c(c4)OCCO5)CC3)c2c1`: the outcome was inactive.
For `CCC(CC)(Cc1ccccc1)NC(=O)[C@H](CC(C)C)Nc1ccc(C#N)c2ccccc12`, the outcome was inactive.
With `O=S(=O)(Nc1cccc(CCN2CCCCC2CCN2CCCC2)c1)c1ccc(-c2ccccc2)cc1` (stereo not drawn), the result was inactive.
The same measure, in the same setting: with `COc1cccc2sc(N3CCN(C(=O)c4ccc([N+](=O)[O-])o4)CC3)nc12` the entry was “inactive”; with `Cc1onc(-c2c(F)cccc2Cl)c1C(=O)Nc1ccccc1I`, “inactive”.
Still for that read-out and setting: with `Cc1ccccc1C1CCN(C2CCC(NC(=O)c3ccc(-c4cccs4)s3)CC2)CC1` (stereo not drawn) the entry was “inactive”; with `COc1ccccc1CCNc1nc(C)cc(NCCC(=O)Nc2ccccc2)n1`, “inactive”; with `O=C(Cn1c(CCc2cccc(F)c2F)cc(=O)c2ccccc21)N(CCN1CCCC1)Cc1ccc(-c2ccc(C(F)(F)F)cc2)cc1`, “inactive”.
For `O=C(CCN1C(=O)c2ccccc2C1=O)N1CCN(CC=Cc2ccccc2)CC1`, the result was inactive.
For the molecule `Cc1cccc(CN2CCCC3(CCN(Cc4ccccc4O)C3)C2)c1` (stereo not drawn), the outcome was inactive.
In the case of `Nc1nc2c(c(=O)[nH]1)CN(S(=O)(=O)c1ccc(C(=O)N[C@@H](CCC(=O)O)C(=O)O)cc1)CC2`, the result was inactive.
For the molecule `O=C(Nc1cccc(-c2nc3ccccc3[nH]2)c1)c1ccc(-c2cccc([N+](=O)[O-])c2)o1`, the result was inactive.
For `O=C(/C=C/c1ccc(Cl)c(Cl)c1)NCCCCCCN1CCN(C(=O)Nc2cccc(Cl)c2)CC1`, the result was inactive.
For `CC(Cc1ccc(CNC(=O)NCc2ccc(CC(C)NCCc3cccc(Cl)c3)cc2)cc1)NCCc1cccc(Cl)c1` (stereo not drawn), the result was inactive.
On to `CCCCCCN1CCC(NCc2cccc(C#N)c2)CC1`, for which the result was inactive.
The same measure, in the same setting: with `O=C(Nc1cccc(CN2CCCN(Cc3cccc(O)c3)CC2)c1)c1ccc(-c2ccccc2)cc1` the entry was “inactive”; with `FC(F)(F)c1ccc2nc(-c3ccc(-c4cccc(CNCCc5cccnc5)c4)s3)[nH]c2c1`, “inactive”.
For the molecule `CCCCCCCNC(=O)NCC1CCCN(CCCCCNC(=O)/C=C/c2ccc(Cl)c(Cl)c2)C1` (stereo not drawn), the result was inactive.
For the molecule `CC1CCc2c(C(=O)Nc3c(F)cc(F)cc3Br)csc2C1` (stereo not drawn), the outcome was inactive.
`CC(C)COc1ccc(Cl)cc1Cc1ccc(-c2nc3ccc(CCN(C)C)cc3[nH]2)o1`: the outcome was inactive.
For `CCOc1ccc(C2CCN(CCCCNC(=O)c3ccc(NC(=O)c4ccc(Cl)cc4)cc3)CC2)c(OCC)c1`, the result was inactive.
Same read-out and setting: with `O=C(N[C@@H](CC1CCCCC1)C(=O)NC1CCCc2ccccc21)c1ccc(O)c(-c2ccc(Cl)c(Cl)c2)c1` (stereo partly drawn) the entry was “inactive”; with `CCOC(=O)c1ccc(-c2cnoc2-c2cc(CC)c(OC)cc2O)o1`, “inactive”.
On the same count and under the same terms, with `Cc1ccc2cc(NC(=O)c3cccc(C(=O)Nc4ccc5nc(C)ccc5c4)n3)ccc2n1` the entry was “inactive”.
Consider `CC1CC(NCCCNc2cc(=O)c3ccccc3[nH]2)c2c(Cl)c(Cl)cc(Cl)c21` (stereo not drawn), for which the outcome was inactive.
On to `N#Cc1ccc2c(c1)CCN(CCCn1c(-c3ccc4ccccc4c3)nc3ccncc31)CC2`, for which the outcome was inactive.
With `O=C(Nc1ccc2nc3n(c(=O)c2c1)CCCCC3)C(=O)N1CCN(c2ccc(F)cc2)CC1`, the result was inactive.
As for `COc1ccc2nccc(N3CCN(CCNCc4ccc5c(n4)NC(=O)CS5)CC3)c2n1`, the result was inactive.
In the case of `COc1ccc(NC(=O)Nc2ccc(-c3ccncc3)c(C(F)(F)F)c2)cc1N1CCN(C)CC1`, the outcome was inactive.
With `O=S(=O)(NCCN1CCCC1)c1cccc(-c2ccc(CNCc3ccc(F)cc3)cc2)c1`, the outcome was inactive.
`O=C(NC1CC1)c1ccc(N2CCOc3ccc(Cl)cc32)s1`: the result was inactive.
Regarding `CCOc1cc(Cc2cnc(N)nc2N)cc(OCC)c1OCCCCC(=O)OC`, the result was inactive.
Same read-out and setting: with `Clc1ccc(-c2ccc(C=NNc3nc(Nc4ccccc4)nc(Nc4ccccc4)n3)o2)cc1Cl` the entry was “inactive”; with `CCOC(=O)CNC(=O)N(CCN(Cc1ccccc1)C(=O)NCC(=O)OCC)Cc1ccccc1`, “inactive”.
Same read-out and setting: the result for `CCN(CC)CCN(Cc1ccc(-c2ccc(C(F)(F)F)s2)cc1)C(=O)Cn1c(CCc2cccc(F)c2F)nc(=O)c2ccccc21` reads “inactive”; that for `O=C(Nc1cccc(-c2ccc(CN3CCNCC3)cc2)c1)c1cccc(Cl)c1`, “inactive”.
As to `Cc1cccc(Cn2c(Cc3ccccc3)nnc2Sc2ccc([N+](=O)[O-])c(C#N)c2)c1`, the outcome was inactive.
In the case of `COc1cc(-c2ccc(-c3cnc(N)nc3OC)[nH]2)cc(OC)c1OC`, the outcome was inactive.
